ELG1 genotox = induces genotoxicity in HEK293T cells with luciferase-tagged ELG1 | Potency, µM (titrated, usually from 46 µM), most hits filed as activators | HEK293T ELG1-luciferase reporter, luminescence, 16 h | actives 1.3% (n = 330,000); also: nearly all actives have a fitted effect of over 60% in size
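Reporter readout depends on ELG1 protein level, which increases with genetic stress. After 16 hr compound exposure at 37 °C, luciferase activity was quantified using ONE-Glo.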
uPA surface inh = blocks generation of uPA at the cell surface | cell surface uPA generation assay, qHTS | Potency, µM (series often up to 38.3 µM), most hits filed as inhibitors | actives 0.31% (n = 330,000) | AID 540303; active = well fitted inhibition curve with a large enough effect; inconclusive = small, poorly fitted or top-dose-only effect; inactive = no such curve, though single readings can be large or run the other way; tested in mouse RAW 264.7 cells; also: nearly all actives have a fitted effect of over 55% in size
FLuc counter = firefly luciferase modulation, counter-screen for miR-21 project; P08659; purified FLuc, Km substrates, luminescence inhibition; Potency, µM (titrated, usually from 57.5 µM), usual class: inhibitors; actives 6.9% (n = 360,000); also: nearly all actives have a fitted effect of over 55% in size
Target sequence (P08659 whole entry, looked up): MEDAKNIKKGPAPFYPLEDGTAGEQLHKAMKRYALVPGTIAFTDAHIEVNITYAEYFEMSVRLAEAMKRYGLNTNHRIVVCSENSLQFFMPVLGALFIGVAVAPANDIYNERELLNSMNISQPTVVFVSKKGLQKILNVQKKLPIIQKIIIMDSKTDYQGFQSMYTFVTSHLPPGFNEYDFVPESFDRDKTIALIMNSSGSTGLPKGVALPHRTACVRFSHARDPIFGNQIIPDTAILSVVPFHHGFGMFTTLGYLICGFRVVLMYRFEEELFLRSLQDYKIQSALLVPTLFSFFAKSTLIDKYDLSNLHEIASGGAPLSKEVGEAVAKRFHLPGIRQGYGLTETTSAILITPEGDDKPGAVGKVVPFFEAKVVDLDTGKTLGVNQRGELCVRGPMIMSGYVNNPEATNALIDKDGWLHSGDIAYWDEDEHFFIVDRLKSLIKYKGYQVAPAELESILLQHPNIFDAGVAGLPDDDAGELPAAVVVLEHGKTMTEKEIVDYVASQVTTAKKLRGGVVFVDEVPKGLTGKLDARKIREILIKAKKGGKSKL
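Biochemical qHTS of compounds, final roughly 60 µM downward over six points, against 10 nM purified firefly luciferase using Km concentrations of substrates (10 uM D-luciferin, 10 uM ATP) in Tris acetate pH 7.5 buffer; luminescence output.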
SMN2 splice enh = increases expression of the SMN2 splice variant. Potency, µM (doses to about 46.1 µM), hits mostly activators. HEK293 SMN2-luciferase splicing reporter, luminescence, 30-36 h. actives 2.8% (n = 210,000); also: nearly all actives have a fitted effect of over 55% in size
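HEK293 cells carry an SMN2 minigene-luciferase reporter in which exon 7 inclusion puts luciferase in frame. Cells were seeded at 2000 cells/well, attached for 10-12 hours, then exposed to compounds for 30-36 hours at 37C before ONE-Glo luminescence.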
Rab9 promoter act = activators of Rab9 promoter; Huh7 Rab9 promoter-luciferase reporter, luminescence, 24 h; Potency, µM (titrated, usually from 9.22 µM), actives largely listed as activators; actives 2.8% (n = 320,000); also: nearly all actives have a fitted effect of over 60% in size
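Huh7 cells stably carrying Rab9 promoter–luciferase reporter, plated 1500 cells/well, compound added after 2 h and incubated 24 h at 37 °C; luciferase luminescence then read after 10 min with detection reagent.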
NPC1 prom act = activates the NPC1 promoter | actives 2.4% (n = 320,000) | Potency, µM (top dose mostly 9.22 µM), most hits filed as activators | Huh7 NPC1 promoter luciferase reporter, 24 h; also: nearly all actives have a fitted effect of over 60% in size
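Huh7 reporter cells (NPC1 promoter driving luciferase) are dosed with compound for 24 h at 37 °C, 5% CO2; luciferase detection reagent is then added and luminescence measured after 10 min at ambient temperature.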
Hits are given with their value; 0 = inactive; ? = inconclusive; - = no result given; [ ] = dose if it differs, or a comment. The list is not random: actives were taken first. Their share in the collection is about 7.3%. Unless noted, calls follow the shape of the dose curve; as a rule, active = well fitted curve in the direction sought with a large enough effect; inconclusive = small, poorly fitted or top-dose-only effect, or another doubt; inactive = no such curve, though single readings can be large; an effect the other way counts as inactive or inconclusive.

SMILES	ELG1 genotox	uPA surface inh	FLuc counter	SMN2 splice enh	Rab9 promoter act	NPC1 prom act
CCN(CCn1cccn1)C(=O)c1ccc(OC2CCN(C(=O)COC)CC2)cc1	0	0	0	-	0	0
O=C(/C=C\c1ccco1)NC(=S)Nc1ccccc1O	0	0	?	-	3.16µM	?
Cc1ccc(C)c2nc3sc(C(=O)N4CCOCC4)c(N)c3cc12	?	0	?	-	?	0
COc1ccc(CCNC(=O)CS(=O)Cc2nc(-c3ccc(C)cc3)oc2C)c(OC)c1 (configuration not stated)	-	-	0	-	-	-
Cc1ccc2nc(SCC(=O)N3CCCC3)nc(=O)n2c1	0	0	0	-	0	0
Cc1ccc(/C=N/Nc2ncnc3nc[nH]c23)cc1	?	?	9.5µM	-	1.6µM	2.8µM
N/C(Cc1nc(-c2ccc(Br)cc2)cs1)=N\O	0	0	?	-	?	0
CCOC(=O)c1cc(OC(=O)c2ccccc2C)n(-c2ccccc2)n1	-	-	0	0	-	-
COCCn1c(-c2ccc(OC)cc2)nc2ccccc21	0	0	19µM	0	0	0
Cn1ccc2cc(S(=O)(=O)N3CCCC(C(=O)NCc4ccc(F)cc4)C3)ccc21 (configuration not stated)	-	-	0	-	-	-
Cc1ccccc1C(=O)O/N=C(\N)c1ccncc1	?	0	4.3µM	-	3.2µM	?
COc1ccccc1C(=O)Nc1nnc(-c2ccccc2)s1	?	0	13µM	-	0	?
CCOCCn1c(COc2ccc(C)cc2)nc2ccccc21	0	0	?	?	?	0
O=c1c2cc3c(cc2nc2sc(Nc4cccc([N+](=O)[O-])c4)nn12)OCO3	-	-	0	-	-	-
O=C(Cc1ccc(F)cc1)Nc1nccs1	0	0	0	-	0	0
Cc1cc(Nc2ccccc2)nn1C(=O)c1ccc(Cl)cc1	?	0	9.53µM	0	0	0
COCCn1c(=O)c(-c2cccs2)nc2cnc(Oc3cccc(Cl)c3)nc21	-	-	-	0	-	-
CC1CCN(c2nc3ccc(C(=O)N4CCN(Cc5ccccc5)CC4)cc3s2)CC1	?	0	17µM	0	0	0
Cc1cc(NCCN2CCOCC2)n2ncc(-c3ccccc3)c2n1	8.2µM	0	7.6µM	14µM	1.6µM	0.71µM
O=C(COC(=O)c1ccc(CO)cc1)Nc1ccc(OC(F)F)cc1	0	0	0	0	0	0
CC(C)OC(=O)CC(=O)CSc1nc2c(cc1C#N)CCCC2	-	0	13µM	0	-	-
COc1ccc(-c2nc(SCC(=O)N(CC(C)C)c3c(N)n(Cc4ccccc4)c(=O)[nH]c3=O)n[nH]2)cc1	0	0	1.9µM	-	0	0
O=C(COC(=O)c1ccccc1)Nc1ncc([N+](=O)[O-])s1	0	0	-	-	-	-
CCOc1ccc(-c2nnn(CC(=O)N3CCCC(C)C3)n2)cc1 (configuration not stated)	0	0	?	0	0	0
COc1ccc(OC)c(/C=N/Nc2nncn2/N=C/c2cc(OC)ccc2OC)c1	0	10µM	15µM	0	0	0
SMILES	ELG1 genotox	uPA surface inh	FLuc counter	SMN2 splice enh	Rab9 promoter act	NPC1 prom act
O=C(COC(=O)c1cc(-c2cccs2)nc2ccccc12)c1ccc(F)cc1	-	-	?	0	-	-
CCOc1ccc(-c2nonc2NC(=O)c2oc3ccc(Cl)cc3c2C)cc1	-	-	?	0	-	-
Cc1ccc2oc(-c3cccc(NC(=S)NC(=O)/C=C/c4ccco4)c3)nc2c1	0	0	15.1µM	0	?	0
CSc1nc(N)nc2c1ncn2CC(=O)NCC1CCCO1 (configuration not stated)	0	0	-	-	-	-
CCc1ccc(NC(=O)N(Cc2c[nH]c3ccccc23)C2CCCCC2)cc1	-	-	0	0	-	-
O=[N+]([O-])c1cccc(N/N=C/c2cccc3ccccc23)c1	0	0	19µM	?	0	0
COc1ccc(C(=O)Nc2ccccc2C(=O)Nc2cc(C)ccn2)cc1	0	0	1.3µM	-	3.5µM	1.8µM
COc1ccccc1CNC(=O)c1cc2cccc3c2n1CCS3	-	-	0	-	-	-
CCc1onc(C)c1C(=O)Nc1ccc2c(c1)OCO2	0	0	0	-	0	0
CCOC(=O)c1c(C)oc2cc(Cl)c(O)c(CN(C)C)c12	?	0	15µM	-	0	0
COc1ccc(/C=C/C(=O)c2ccc[nH]2)cc1OC	21µM	0	12µM	?	3.2µM	?
Cc1nc2scc(-c3cccs3)c2c(=O)[nH]1	0	0	0	0	0	0
CCCc1ccc(C(=O)O/N=C(\N)c2ccccn2)cc1	0.41µM	0	0.067µM	-	0	0
CCNC(=O)CSc1nnc(-c2cccs2)o1	0	0	0	0	0	0
O=C1c2ccccc2CCc2ccccc21	-	0	-	-	-	-
COc1cc(-c2nc3ccc(C)cn3c2NCc2ccccc2)ccc1SC1CCCCC1	0	8.9µM	0	-	0	0
C[C@@H]1O[C@@H](O)[C@@H](O)[C@H](O)[C@H]1O	-	-	-	0[9.22 µM]	-	-
CCC(=O)Nc1nnc(S(=O)(=O)N(C)Cc2ccccc2)s1	-	-	0	-	-	-
CCOc1ccc(C(=O)NCC(c2ccc3c(c2)OCO3)N2CCOCC2)cc1 (configuration not stated)	-	-	0	-	-	-
O=C(Nc1ccc(NC(=O)c2cccs2)cc1)c1cccnc1	0	0	0	0	0	0
COc1ccc(-c2cc(C(=O)Oc3cccc(C)c3C)c3ccccc3n2)cc1	-	-	?	0	-	-
O=C(N/N=C/c1c(O)ccc2ccccc12)c1[nH]ncc1Br	?	0	6.7µM	0	0	0
O=C(O)c1ccccc1C(=O)Nc1ccc(Oc2ccc3ccccc3c2)cc1	0	0	27µM	-	0	0
Cc1ccccc1OCC(=O)OCC(=O)c1ccc(OCc2ccccc2)cc1	?	0	0	14µM	?	?
COc1ccccc1C(=O)Nc1nnc(SCC(=O)Nc2ccc3c(c2)oc2ccccc23)s1	?	0	1.9µM	22µM	2.8µM	4µM
SMILES	ELG1 genotox	uPA surface inh	FLuc counter	SMN2 splice enh	Rab9 promoter act	NPC1 prom act
Cc1cc(C)cc(NC(=O)CSc2nc(=O)[nH]c3c2CCC3)c1	-	-	0	-	-	-
O=C(Nc1ccc(Cl)cc1)c1ccc2c(c1)OCO2	?	0	1.3µM	4.5µM	?	0.4µM
CNS(=O)(=O)c1cn(CC(=O)N2CCN(c3ccccc3OC)CC2)cc1S(=O)(=O)NC	-	-	0	-	-	-
O=C(Nc1ncccc1O)c1ccc2c(c1)OCO2	?	0	?	-	3.55µM	3.98µM
OCCN(/C=N/c1nc(-c2ccc(Br)cc2)cs1)CCO	20.6µM	0	19µM	0	?	?
CCc1ccc(-c2nc(CSCC(=O)NCc3ccco3)c(C)o2)cc1	0	0	24µM	0	0	0
O=C(Cn1cc(SCc2ccccc2Cl)c2ccccc21)N1CCOCC1	0	0	12µM	17.8µM	?	?
COc1cccc(Nc2sc(C(=O)c3ccc(F)cc3)c(N)c2C(=O)NCc2ccc(C)cc2)c1	-	-	0	-	-	-

Compound activity: PubChem BioAssay, National Center for Advancing Translational Sciences (NCATS)
